Key:
Test in all cases: DAPPL (digital affinity profiling via proximity ligation, sequencing); 10 mM Tris-HCl pH 7.5, 50 mM NaCl, 1 mM DTT, 4% glycerol, room temperature, 30 min; GST-TFs on glutathione beads, 16-mer random dsDNA library, 0.1% formaldehyde crosslink after washing; high values mean tight binding
FEV = biological target: T1, FEV (Homo sapiens, UniProt Q99581 1-238); conditions: protein: recombinant; tags: N-terminal GST; dsDNA, one strand shown
T1 sequence: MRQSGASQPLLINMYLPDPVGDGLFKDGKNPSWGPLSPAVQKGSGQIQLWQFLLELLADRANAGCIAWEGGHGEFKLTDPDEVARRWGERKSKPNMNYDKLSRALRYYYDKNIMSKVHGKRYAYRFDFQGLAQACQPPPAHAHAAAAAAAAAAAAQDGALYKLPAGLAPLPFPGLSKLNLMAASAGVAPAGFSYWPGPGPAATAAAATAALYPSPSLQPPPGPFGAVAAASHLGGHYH
Summary of the method: (§1)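 Binding signal is each hexamer's read frequency for a factor divided by its frequency in the tag-only sample. The factors were GST-fused human transcription factors from yeast, captured on glutathione beads, DNA-barcoded and pooled with that sample. Pools were incubated with 200 nmole of a random double-stranded 16-mer DNA library in Tris/NaCl/DTT/glycerol buffer at room temperature for 30 min, then washed, crosslinked with 0.1% formaldehyde, proximity-ligated with BsaI/T4 ligase (1 h, 37 °C), PCR-amplified and sequenced on an Illumina NextSeq500.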

ETV5 = ETV5 (Homo sapiens, UniProt P41161 1-510); conditions: protein: recombinant; tags: N-terminal GST; dsDNA, one strand shown
ETV5, sequence (P41161 whole entry): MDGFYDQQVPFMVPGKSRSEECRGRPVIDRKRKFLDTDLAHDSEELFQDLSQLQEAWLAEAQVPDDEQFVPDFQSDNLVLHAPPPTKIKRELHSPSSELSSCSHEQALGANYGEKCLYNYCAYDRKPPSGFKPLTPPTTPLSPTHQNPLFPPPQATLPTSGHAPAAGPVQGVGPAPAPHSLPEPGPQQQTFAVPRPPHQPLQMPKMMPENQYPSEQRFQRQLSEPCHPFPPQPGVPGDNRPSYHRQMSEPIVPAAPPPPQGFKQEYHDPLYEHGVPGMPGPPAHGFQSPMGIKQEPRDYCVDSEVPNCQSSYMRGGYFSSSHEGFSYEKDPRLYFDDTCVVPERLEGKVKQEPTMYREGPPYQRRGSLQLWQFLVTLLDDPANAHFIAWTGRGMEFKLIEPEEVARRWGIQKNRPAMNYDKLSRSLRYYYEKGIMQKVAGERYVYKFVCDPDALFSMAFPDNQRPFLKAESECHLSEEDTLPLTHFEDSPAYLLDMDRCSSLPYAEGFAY
Summary of the method: as §1

HSF1 = HSF1 (Homo sapiens, UniProt Q00613 1-529); conditions: protein: recombinant; tags: N-terminal GST; chain copies: 3; dsDNA, one strand shown
HSF1, sequence (Q00613 whole entry): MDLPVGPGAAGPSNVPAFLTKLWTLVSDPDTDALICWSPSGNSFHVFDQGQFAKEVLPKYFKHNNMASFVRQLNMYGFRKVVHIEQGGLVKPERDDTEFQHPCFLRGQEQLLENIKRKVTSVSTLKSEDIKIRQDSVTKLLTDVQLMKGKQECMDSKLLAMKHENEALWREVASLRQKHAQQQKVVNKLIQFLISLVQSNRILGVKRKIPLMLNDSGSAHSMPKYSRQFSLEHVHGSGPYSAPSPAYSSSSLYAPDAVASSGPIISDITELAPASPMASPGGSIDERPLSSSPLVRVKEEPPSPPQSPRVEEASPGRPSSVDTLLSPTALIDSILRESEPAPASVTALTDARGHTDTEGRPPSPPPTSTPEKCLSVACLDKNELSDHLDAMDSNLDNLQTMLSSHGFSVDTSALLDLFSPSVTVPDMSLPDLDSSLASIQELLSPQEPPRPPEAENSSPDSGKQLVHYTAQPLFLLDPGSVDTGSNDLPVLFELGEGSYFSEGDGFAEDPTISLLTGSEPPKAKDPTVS
Summary of the method: as §1

ELF4 = ELF4 (Homo sapiens, UniProt Q99607 1-663); conditions: protein: recombinant; tags: N-terminal GST; dsDNA, one strand shown
ELF4, sequence (Q99607 whole entry): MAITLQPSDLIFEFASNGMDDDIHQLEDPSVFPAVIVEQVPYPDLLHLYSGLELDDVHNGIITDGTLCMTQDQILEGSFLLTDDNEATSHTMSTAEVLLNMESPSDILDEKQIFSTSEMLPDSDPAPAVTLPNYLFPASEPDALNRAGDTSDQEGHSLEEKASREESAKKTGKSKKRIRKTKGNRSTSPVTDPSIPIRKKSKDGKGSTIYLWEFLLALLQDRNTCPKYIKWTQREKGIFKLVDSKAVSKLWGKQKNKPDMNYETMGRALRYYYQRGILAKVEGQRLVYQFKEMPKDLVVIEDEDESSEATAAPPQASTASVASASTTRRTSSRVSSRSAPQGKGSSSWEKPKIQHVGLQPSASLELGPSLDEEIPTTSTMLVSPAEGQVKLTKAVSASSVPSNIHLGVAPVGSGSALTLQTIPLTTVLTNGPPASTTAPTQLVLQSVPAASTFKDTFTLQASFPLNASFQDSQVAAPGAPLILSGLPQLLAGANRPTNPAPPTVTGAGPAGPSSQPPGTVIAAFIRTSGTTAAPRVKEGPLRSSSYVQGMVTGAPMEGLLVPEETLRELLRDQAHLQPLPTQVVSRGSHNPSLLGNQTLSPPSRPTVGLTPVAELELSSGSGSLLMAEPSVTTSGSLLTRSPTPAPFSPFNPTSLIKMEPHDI
Summary of the method: as §1

ELK4 = biological target: T2, ELK4 (Homo sapiens, UniProt P28324-2 1-405); conditions: protein: recombinant; tags: N-terminal GST; dsDNA, one strand shown
T2 sequence: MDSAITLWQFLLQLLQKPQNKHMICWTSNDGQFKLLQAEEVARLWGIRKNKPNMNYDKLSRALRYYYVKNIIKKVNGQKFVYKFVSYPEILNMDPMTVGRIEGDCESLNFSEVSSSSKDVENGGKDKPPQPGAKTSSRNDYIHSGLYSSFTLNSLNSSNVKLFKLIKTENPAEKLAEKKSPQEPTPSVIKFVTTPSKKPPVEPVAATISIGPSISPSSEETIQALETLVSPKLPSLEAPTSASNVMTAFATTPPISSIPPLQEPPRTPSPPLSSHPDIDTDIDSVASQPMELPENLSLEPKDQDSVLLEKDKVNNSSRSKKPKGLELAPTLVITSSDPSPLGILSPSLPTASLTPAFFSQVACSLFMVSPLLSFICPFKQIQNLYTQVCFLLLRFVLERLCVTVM
Summary of the method: as §1

ETV2 = biological target: T3, ETV2 (Homo sapiens, UniProt O00321 1-342); conditions: protein: recombinant; tags: N-terminal GST; dsDNA, one strand shown
T3 sequence: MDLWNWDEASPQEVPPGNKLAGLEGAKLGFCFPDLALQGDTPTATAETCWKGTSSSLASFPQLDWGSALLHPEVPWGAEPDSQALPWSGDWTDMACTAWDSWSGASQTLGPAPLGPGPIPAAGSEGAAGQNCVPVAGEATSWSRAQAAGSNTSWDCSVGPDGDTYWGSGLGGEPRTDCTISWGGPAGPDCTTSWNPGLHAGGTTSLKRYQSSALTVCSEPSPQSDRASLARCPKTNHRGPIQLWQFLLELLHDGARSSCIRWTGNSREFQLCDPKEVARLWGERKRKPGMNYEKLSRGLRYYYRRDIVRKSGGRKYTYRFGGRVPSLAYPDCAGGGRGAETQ
Summary of the method: as §1

ELF3 = biological target: T4, ELF3 (Homo sapiens, UniProt P78545 1-371); conditions: protein: recombinant; tags: N-terminal GST; dsDNA, one strand shown
T4 sequence: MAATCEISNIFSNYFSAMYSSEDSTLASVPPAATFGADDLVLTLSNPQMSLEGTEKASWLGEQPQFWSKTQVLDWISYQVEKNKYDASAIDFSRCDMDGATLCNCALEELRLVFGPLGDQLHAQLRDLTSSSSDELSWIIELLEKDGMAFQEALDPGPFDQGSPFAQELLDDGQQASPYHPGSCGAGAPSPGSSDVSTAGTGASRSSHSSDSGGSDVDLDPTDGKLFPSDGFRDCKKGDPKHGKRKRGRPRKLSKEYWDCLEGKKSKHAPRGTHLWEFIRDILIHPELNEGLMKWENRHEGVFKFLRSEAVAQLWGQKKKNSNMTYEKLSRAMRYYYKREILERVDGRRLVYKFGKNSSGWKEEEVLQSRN
Summary of the method: as §1

CRX = CRX (Homo sapiens, UniProt O43186 1-299); conditions: protein: recombinant; tags: N-terminal GST; dsDNA, one strand shown
CRX, sequence (O43186 whole entry): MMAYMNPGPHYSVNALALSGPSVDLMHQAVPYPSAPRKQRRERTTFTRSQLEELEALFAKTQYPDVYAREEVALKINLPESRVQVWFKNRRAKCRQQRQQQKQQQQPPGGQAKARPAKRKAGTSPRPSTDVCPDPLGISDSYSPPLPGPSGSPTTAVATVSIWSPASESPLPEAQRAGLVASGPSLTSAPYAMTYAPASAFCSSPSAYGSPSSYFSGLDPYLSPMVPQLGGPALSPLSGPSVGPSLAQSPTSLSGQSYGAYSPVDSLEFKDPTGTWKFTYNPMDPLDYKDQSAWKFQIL
Summary of the method: as §1

ETV1 = ETV1 (Homo sapiens, UniProt P50549 1-477); conditions: protein: recombinant; tags: N-terminal GST; dsDNA, one strand shown
ETV1, sequence (P50549 whole entry): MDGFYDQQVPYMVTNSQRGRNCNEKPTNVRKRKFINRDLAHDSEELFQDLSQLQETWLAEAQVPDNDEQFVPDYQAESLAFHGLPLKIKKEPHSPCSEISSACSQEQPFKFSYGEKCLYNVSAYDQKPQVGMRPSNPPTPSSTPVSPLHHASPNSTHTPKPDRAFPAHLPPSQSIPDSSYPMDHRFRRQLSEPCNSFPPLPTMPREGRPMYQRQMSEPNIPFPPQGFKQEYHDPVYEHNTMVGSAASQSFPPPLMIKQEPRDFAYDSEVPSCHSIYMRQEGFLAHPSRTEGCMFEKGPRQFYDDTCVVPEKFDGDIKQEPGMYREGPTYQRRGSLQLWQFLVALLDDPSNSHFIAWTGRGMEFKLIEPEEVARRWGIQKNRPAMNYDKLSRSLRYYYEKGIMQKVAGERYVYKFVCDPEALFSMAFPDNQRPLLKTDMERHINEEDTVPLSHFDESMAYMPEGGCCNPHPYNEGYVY
Summary of the method: as §1

ERF = biological target: T5, ERF (Homo sapiens, UniProt P50548 1-548); conditions: protein: recombinant; tags: N-terminal GST; dsDNA, one strand shown
T5 sequence: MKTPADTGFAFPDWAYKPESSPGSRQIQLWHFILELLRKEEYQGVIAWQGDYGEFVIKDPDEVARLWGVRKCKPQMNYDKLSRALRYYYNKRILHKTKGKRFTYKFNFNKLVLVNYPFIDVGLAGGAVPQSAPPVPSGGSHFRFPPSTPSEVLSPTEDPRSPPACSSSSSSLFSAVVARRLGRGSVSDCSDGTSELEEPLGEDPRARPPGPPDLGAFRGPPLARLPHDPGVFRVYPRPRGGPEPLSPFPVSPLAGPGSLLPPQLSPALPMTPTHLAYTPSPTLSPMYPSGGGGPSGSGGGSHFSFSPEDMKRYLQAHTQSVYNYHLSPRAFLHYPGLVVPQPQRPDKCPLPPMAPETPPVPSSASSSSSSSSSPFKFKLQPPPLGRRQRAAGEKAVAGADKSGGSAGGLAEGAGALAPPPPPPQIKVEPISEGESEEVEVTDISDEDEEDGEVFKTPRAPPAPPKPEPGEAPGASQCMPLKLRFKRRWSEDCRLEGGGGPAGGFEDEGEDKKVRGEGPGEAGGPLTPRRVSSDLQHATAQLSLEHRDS
Summary of the method: as §1

ETV3L = biological target: T6, ETV3L (Homo sapiens, UniProt Q6ZN32 1-361); conditions: protein: recombinant; tags: N-terminal GST; dsDNA, one strand shown
T6 sequence: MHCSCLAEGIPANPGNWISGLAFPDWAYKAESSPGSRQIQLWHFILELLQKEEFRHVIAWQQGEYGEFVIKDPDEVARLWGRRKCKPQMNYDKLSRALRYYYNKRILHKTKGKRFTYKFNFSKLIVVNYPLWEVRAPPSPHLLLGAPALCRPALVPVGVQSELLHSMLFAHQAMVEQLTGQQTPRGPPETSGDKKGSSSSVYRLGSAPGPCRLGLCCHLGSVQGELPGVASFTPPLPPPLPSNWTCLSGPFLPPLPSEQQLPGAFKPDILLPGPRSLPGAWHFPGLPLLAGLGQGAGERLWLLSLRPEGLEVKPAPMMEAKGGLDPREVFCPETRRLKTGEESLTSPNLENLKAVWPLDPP
Summary of the method: as §1

ETS2 = biological target: T7, ETS2 (Homo sapiens, UniProt P15036 1-469); conditions: protein: recombinant; tags: N-terminal GST; dsDNA, one strand shown
T7 sequence: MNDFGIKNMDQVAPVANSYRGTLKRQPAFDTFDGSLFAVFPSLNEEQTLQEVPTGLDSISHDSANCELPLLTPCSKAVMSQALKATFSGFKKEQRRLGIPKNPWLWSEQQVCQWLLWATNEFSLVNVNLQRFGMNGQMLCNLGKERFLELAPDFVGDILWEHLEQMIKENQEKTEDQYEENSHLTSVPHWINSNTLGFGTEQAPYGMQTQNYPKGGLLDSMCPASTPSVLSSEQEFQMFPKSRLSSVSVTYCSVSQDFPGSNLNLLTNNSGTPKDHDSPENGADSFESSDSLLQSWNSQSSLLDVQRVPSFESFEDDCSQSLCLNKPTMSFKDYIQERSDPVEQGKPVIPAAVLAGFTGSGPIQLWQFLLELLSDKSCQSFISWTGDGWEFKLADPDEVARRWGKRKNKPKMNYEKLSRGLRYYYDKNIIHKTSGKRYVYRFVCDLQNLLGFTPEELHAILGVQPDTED
Summary of the method: as §1

ETV7 = biological target: T8, ETV7 (Homo sapiens, UniProt Q9Y603 1-341); conditions: protein: recombinant; tags: N-terminal GST; dsDNA, one strand shown
T8 sequence: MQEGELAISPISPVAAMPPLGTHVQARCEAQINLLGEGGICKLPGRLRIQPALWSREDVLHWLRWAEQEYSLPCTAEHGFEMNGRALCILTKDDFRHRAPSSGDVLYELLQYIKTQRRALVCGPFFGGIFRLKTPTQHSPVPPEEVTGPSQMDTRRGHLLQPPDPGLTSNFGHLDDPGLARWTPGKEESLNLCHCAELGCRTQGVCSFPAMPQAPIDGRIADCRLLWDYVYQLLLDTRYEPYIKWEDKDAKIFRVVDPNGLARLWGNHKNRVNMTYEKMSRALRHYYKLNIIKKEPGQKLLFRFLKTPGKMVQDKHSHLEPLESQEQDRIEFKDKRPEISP
Summary of the method: as §1

ELF5 = biological target: T9, ELF5 (Homo sapiens, UniProt Q9UKW6-2 1-255); conditions: protein: recombinant; tags: N-terminal GST; dsDNA, one strand shown
T9 sequence: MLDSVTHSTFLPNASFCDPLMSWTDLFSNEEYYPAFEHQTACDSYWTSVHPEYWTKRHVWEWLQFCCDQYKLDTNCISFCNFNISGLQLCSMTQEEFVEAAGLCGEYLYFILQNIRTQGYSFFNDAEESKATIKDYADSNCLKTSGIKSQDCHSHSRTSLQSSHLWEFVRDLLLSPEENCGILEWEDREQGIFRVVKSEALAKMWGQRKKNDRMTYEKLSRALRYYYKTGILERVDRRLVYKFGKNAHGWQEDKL
Summary of the method: as §1

ETV3 = biological target: T10, ETV3 (Homo sapiens, UniProt P41162-2 1-143); conditions: protein: recombinant; tags: N-terminal GST; dsDNA, one strand shown
T10 sequence: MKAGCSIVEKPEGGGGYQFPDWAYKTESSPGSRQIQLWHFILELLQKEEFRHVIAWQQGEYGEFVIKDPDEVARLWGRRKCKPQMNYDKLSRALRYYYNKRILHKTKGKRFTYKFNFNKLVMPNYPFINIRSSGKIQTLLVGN
Summary of the method: as §1

ETV6 = ETV6 (Homo sapiens, UniProt P41212 1-452); conditions: protein: recombinant; tags: N-terminal GST; dsDNA, one strand shown
ETV6, sequence (P41212 whole entry): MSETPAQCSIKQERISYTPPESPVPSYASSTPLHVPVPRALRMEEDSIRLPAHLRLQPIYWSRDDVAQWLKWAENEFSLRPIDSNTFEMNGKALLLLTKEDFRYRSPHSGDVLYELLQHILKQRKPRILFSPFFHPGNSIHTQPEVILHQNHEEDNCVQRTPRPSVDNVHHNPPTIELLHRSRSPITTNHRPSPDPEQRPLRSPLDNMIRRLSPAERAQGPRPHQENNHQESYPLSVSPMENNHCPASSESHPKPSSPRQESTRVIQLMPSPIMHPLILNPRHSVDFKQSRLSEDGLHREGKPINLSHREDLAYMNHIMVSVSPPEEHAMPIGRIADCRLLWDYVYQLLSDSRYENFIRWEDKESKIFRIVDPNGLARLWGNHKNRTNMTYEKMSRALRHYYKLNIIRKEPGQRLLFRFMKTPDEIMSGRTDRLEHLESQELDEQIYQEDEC
Summary of the method: as §1

SPDEF = biological target: T11, SPDEF (Homo sapiens, UniProt O95238 1-335); conditions: protein: recombinant; tags: N-terminal GST; dsDNA, one strand shown
T11 sequence: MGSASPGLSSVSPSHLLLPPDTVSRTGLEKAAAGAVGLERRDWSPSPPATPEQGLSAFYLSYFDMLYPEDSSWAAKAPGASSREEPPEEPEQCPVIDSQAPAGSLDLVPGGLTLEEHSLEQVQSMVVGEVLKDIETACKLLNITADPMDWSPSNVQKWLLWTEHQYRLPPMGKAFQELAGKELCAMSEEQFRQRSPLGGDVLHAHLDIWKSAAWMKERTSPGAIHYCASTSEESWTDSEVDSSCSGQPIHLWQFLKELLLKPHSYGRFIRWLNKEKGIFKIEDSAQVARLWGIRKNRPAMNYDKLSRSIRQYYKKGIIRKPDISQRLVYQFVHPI
Summary of the method: as §1

AGCTGC was tested, and the binding signal (FEV) was 1.15 fold enrichment (6-mer frequency, TF over GST control), the binding signal (ETV5) was 1.06 fold enrichment (6-mer frequency, TF over GST control) and the binding signal (HSF1) was 1.04 fold enrichment (6-mer frequency, TF over GST control). For the same sequence, the binding signal (ELF4) was 1.16 fold enrichment (6-mer frequency, TF over GST control), the binding signal (ELK4) was 1.11 fold enrichment (6-mer frequency, TF over GST control) and the binding signal (ETV2) was 1.22 fold enrichment (6-mer frequency, TF over GST control). For the same sequence, the binding signal (ELF3) was 1.08 fold enrichment (6-mer frequency, TF over GST control), the binding signal (CRX) was 1.13 fold enrichment (6-mer frequency, TF over GST control) and the binding signal (ETV1) was 1.18 fold enrichment (6-mer frequency, TF over GST control). The binding signal (ERF) was 1.17 fold enrichment (6-mer frequency, TF over GST control), the binding signal (ETV3L) was 1.07 fold enrichment (6-mer frequency, TF over GST control) and the binding signal (ETS2) was 1.17 fold enrichment (6-mer frequency, TF over GST control). The binding signal (ETV7) was 1.16 fold enrichment (6-mer frequency, TF over GST control), the binding signal (ELF5) was 1.06 fold enrichment (6-mer frequency, TF over GST control) and the binding signal (ETV3) was 1.16 fold enrichment (6-mer frequency, TF over GST control). The binding signal (ETV6) was 1.11 fold enrichment (6-mer frequency, TF over GST control).

With TTACGC the binding signal (FEV) was 1.1 fold enrichment (6-mer frequency, TF over GST control), the binding signal (ETV5) was 1.19 fold enrichment (6-mer frequency, TF over GST control) and the binding signal (HSF1) was 1.39 fold enrichment (6-mer frequency, TF over GST control). For the same sequence, the binding signal (ELF4) was 1.19 fold enrichment (6-mer frequency, TF over GST control), the binding signal (ELK4) was 1.04 fold enrichment (6-mer frequency, TF over GST control) and the binding signal (ETV2) was 1.16 fold enrichment (6-mer frequency, TF over GST control). For the same sequence, the binding signal (ELF3) was 1.01 fold enrichment (6-mer frequency, TF over GST control), the binding signal (CRX) was 1.81 fold enrichment (6-mer frequency, TF over GST control) and the binding signal (ETV1) was 1.13 fold enrichment (6-mer frequency, TF over GST control). The binding signal (ERF) was 1.15 fold enrichment (6-mer frequency, TF over GST control), the binding signal (ETV3L) was 1.05 fold enrichment (6-mer frequency, TF over GST control) and the binding signal (ETS2) was 1.1 fold enrichment (6-mer frequency, TF over GST control). For the same sequence, the binding signal (SPDEF) was 1.08 fold enrichment (6-mer frequency, TF over GST control), the binding signal (ETV7) was 1.02 fold enrichment (6-mer frequency, TF over GST control) and the binding signal (ETV3) was 1.16 fold enrichment (6-mer frequency, TF over GST control). For the same sequence, the binding signal (ETV6) was 1.11 fold enrichment (6-mer frequency, TF over GST control).
